Assay results taken from PubChem BioAssay AID1259372 (The Scripps Research Institute Molecular Screening Center, 2018).
The campaign covered roughly 4,700 compounds. About 760 (16%) were called active. The list is a sample of the results. Unmarked numbers belong to inactive results.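 Rule for the calls: active = inhibition above a cutoff derived from the DMSO control wells (cut at about 28% in these data); inactive = the rest.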

biological target: Microphthalmia-associated transcription factor (Homo sapiens) (UniProt O75030); assay: MITF inhibitors, retest of hits, confirmation, biochemical, AlphaScreen, triplicate (AID 1259372); conditions: AlphaScreen MITF homodimerization, biotin/His-MITF beads; at 2.6 µM; stronger effect = higher value
Sequence (O75030 whole entry, looked up): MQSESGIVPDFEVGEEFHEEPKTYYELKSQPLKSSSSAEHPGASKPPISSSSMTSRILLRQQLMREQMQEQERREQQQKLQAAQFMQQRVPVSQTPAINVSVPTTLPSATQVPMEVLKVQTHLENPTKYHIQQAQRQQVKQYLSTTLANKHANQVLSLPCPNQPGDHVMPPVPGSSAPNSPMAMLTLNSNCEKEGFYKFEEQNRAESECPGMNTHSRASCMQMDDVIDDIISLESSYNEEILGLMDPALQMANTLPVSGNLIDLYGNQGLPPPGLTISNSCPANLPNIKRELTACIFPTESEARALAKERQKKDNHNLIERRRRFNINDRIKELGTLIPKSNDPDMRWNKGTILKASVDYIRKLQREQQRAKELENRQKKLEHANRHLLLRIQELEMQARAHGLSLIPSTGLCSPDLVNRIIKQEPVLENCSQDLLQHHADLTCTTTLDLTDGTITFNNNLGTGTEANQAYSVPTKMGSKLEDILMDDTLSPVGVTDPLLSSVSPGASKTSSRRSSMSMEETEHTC

Row | Compound | inhibition
1 | Cc1ccc(C)n1C(Cc1ccccc1)C(=O)O (stereo not drawn) | 17%
2 | COc1ccc(C(=O)NCCN2CCN(c3nc4c(C)c(C)ccc4s3)CC2)cc1 | -5.73%
3 | COc1cc(CN2CCN(C(=O)C(c3ccccc3)c3ccccc3)CC2)cc(OC)c1OC | 5.49%
4 | C1=CC2CC1CC2CN1CCN(Cc2c[nH]c3ccccc23)CC1 (stereo not drawn) | -0.81%
5 | Cc1cc(NC(=O)CNCCCN(C)C)no1 | 2.39%
6 | COc1cc(N2CCOCC2)ccc1Nc1cc(Nc2ccccc2-n2cccn2)c(C(F)(F)F)cn1 | 31.5% (active)
7 | Fc1cccc(CN2CCN(C3CCC(c4ccccc4)CC3)CC2)c1 (stereo not drawn) | 11.2%
8 | COc1cc(OC)c(OC)cc1CN1CCN(Cc2ccc(F)cc2)CC1 | -1.09%
9 | CC(C)CO/N=C1\C[C@@H](O)[C@@H](O)[C@@H]2[C@@H]3C(=O)N([C@@H](C)c4ccccc4)C(=O)[C@@H]3CC[C@@H]12 | 3.51%
10 | COc1ccc(CN2CCN(Cc3cccc(Br)c3)CC2)c(OC)c1 | 8.87%
11 | O=C(O)C1C2C=CC(O2)C1C(=O)Nc1nccs1 (stereo not drawn) | -0.18%
12 | CCCCCCOC(=O)c1cc(C(=O)OCCCCCC)c(C)nc1C | -4.67%
13 | O=C(C1CCN(Cc2nc3ccccc3[nH]2)CC1)N1CCN(c2ccccn2)CC1 | 0.24%
14 | CC(=O)c1cccc(N2C(=O)c3cccnc3C2=O)c1 | 0.46%
15 | Clc1ccc(CN2CCN(CC3CC=CCC3)CC2)cc1 (stereo not drawn) | -2.27%
16 | CCN1CCN(CCOc2ccc(-c3ccccc3)cc2)CC1 | 9.66%
17 | O=C(Cc1cccs1)N/N=C\C=C\c1ccco1 | 79.7% (active)
18 | O=C(CNCc1ccc(F)cc1)Nc1ccc(N2CCCC2)cc1 | 17.1%
19 | Nc1ccc(S(=O)(=O)O)c2cc(S(=O)(=O)O)cc(O)c12 | 42.7% (active)
20 | CC1CN(CCOc2ccccc2[N+](=O)[O-])CC(C)O1 (stereo not drawn) | 6.95%
21 | O=C(O)CCCCCNC(=O)/C(=C\c1ccco1)NC(=O)c1ccccc1 | 25.9%
22 | COc1ccc(CN2CCN(Cc3cc(OC)ccc3OC)CC2)cc1 | -1.47%
23 | O=[N+]([O-])c1ccc(OCc2nnc(SCCN3CCOCC3)n2-c2ccccc2)cc1 | 2.94%
24 | CCN1CCN(CCCCOc2ccccc2F)CC1 | 6.76%

Row | Compound | inhibition
25 | CSc1nnc(SCc2nc3sc(C(=O)O)c(C)c3c(=O)[nH]2)s1 | 14.3%
26 | O=C(NN1C(=O)c2ccccc2C1=O)c1cccc(F)c1 | -16%
27 | CCN(CC)C(=O)C1CCCN(Cc2cccc(Cl)c2)C1 (stereo not drawn) | -2.94%
28 | Cc1ccc(C(C)C)c(OCC#CCN2CCNCC2)c1 | 7.61%
29 | COc1ccc(CN2CCN(Cc3cccnc3)CC2)cc1OCc1ccccc1 | 3.98%
30 | O=C(c1ccc2c(c1)C(=O)N(Cc1cccnc1)C2=O)c1ccc2c(c1)C(=O)N(Cc1cccnc1)C2=O | 51.2% (active)
31 | COc1ccc(CN2CCN(Cc3ccccc3OC)CC2)cc1Br | 5.52%
32 | CC1CCCCC1NC(=O)CSc1nnc(-c2ccncc2)n1CCCN(C)C (stereo not drawn) | 8.82%
33 | COc1ccc(-c2nc(Nc3cc(OC)c(OC)c(OC)c3)c3[nH]cnc3n2)cc1 | 14%
34 | CCN(C(=O)Cc1nc(N)n[nH]1)C1(C(=O)Nc2ccc(C)cc2)CCCCC1 | 81.1% (active)
35 | Cc1ccc(C(C)C)c(OCCN2CCNCC2)c1 | -8.7%
36 | COc1ccc(C(=O)COC(=O)CNS(=O)(=O)/C=C/c2ccc(C)cc2)cc1OC | 7.42%
37 | O=C(CNCc1cccnc1)Nc1ccc(C(=O)N2CCCCC2)cc1 | 7.91%
38 | O=C(OCCN1CCOCC1)c1c(Cl)nc2sccn12 | 9.99%
39 | CC1(C)CC(=O)C2=C(C1)Nc1ccccc1N(C(=O)Cc1ccccc1)C2c1ccc(-c2ccc([N+](=O)[O-])cc2)o1 (stereo not drawn) | 12.3%
40 | COc1ccc(C(=O)N2CCN(Cc3ccccc3C(F)(F)F)CC2)cc1OC | 3.61%
41 | CCCS(=O)(=O)N1CCN(Cc2ccccc2Br)CC1 | 7.16%
42 | COc1ccc(CN2CCN(Cc3ccccc3C)CC2)c(OC)c1OC | -1.26%
43 | O=C(Nc1ccc2c(c1)OCO2)C(c1ccccc1)N(Cc1ccccc1)Cc1ccccc1 (stereo not drawn) | -3.96%
44 | CCOc1ccccc1N1CCN(Cc2cc(OC)c(O)c([N+](=O)[O-])c2)CC1 | 32.4% (active)
45 | c1ccc(-n2cc(CN3CCOCC3)c(-c3ccc4c(c3)OCCO4)n2)cc1 | 13.2%
46 | CC[C@@H]1NC(=O)[C@H]2CN(C(=O)NCc3ccccc3)CCN2C1=O | 73.6% (active)
47 | COc1ccc(CN2CCN(Cc3ccccc3C(F)(F)F)CC2)cc1OC | 24.4%
48 | C=CCNC(=O)c1sc(=S)n(CC)c1N | 0.63%
